Screening data deposited in PubChem by National Center for Advancing Translational Sciences (NCATS).
HT1080NT lethal – kills 2HG-producing HT-1080-NT fibrosarcoma cells; HT-1080-NT fibrosarcoma viability, CellTiter-Glo ATP luminescence, 48 h; Potency, µM (series often up to 46.1 µM), without a hit: top-dose activity, negative = less viability, actives largely listed as cytotoxic; actives 1.6% (n = 360,000);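 also: NT is the 2HG producing partner of a matched IDH1 knockdown line; 0% = DMSO-treated cells and -100% = media-only wells without cells; nearly all actives have a fitted effect of over 55% in size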
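HT-1080-NT; 750 cells/well; 5% FBS RPMI; 48 h compound, 37 degrees C; CellTiter-Glo luminescence; curve fitting and curve-class assignment.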
KB-3-1 cytotox – kills parental KB-3-1 adenocarcinoma cells; Potency, µM (series often up to 46.1 µM), most hits filed as cytotoxic; actives 1.4% (n = 400,000); KB-3-1 viability, CellTiter-Glo ATP luminescence, 72 h; also: nearly all actives have a fitted effect of over 60% in size
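Cytotoxicity measured as CellTiter-Glo luminescence after 72 h at 37 C. Compound titrations were pinned onto drug-naive KB-3-1 parental adenocarcinoma cells grown in DMEM with 10% FBS, and normalized data fitted to concentration-response curves.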
DT40 TDP1 CPT – DT40-hTDP1 cell growth loss with CPT; Potency, µM (top dose mostly 46.2 µM), inactives show at the top dose activity change, negative = growth inhibition, hits mostly inhibitors; chicken DT40 Tdp1-/-;hTDP1 cells + 20 nM CPT, ATP luminescence, 48 h; actives 12% (n = 420,000); also: nearly all actives have a fitted effect of over 55% in size
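Chicken DT40 Tdp1-/- cells complemented with human TDP1, 400 cells/well, exposed to compounds plus 20 nM camptothecin for at least 48 h at 37 C; viability read as ATP content by CellTiter-Glo luminescence.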
HT1080 IDH1KD tx – toxicity to HT-1080 IDH1 knockdown cells (counter line); Potency, µM (titrated, usually from 46.1 µM), for inactives: top-dose activity, negative = toxicity, hits mostly cytotoxic; actives 2% (n = 360,000); HT-1080 IDH1 knockdown viability, ATP luminescence, 48 h;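 also: 0% = DMSO wells and -100% = cell-free medium wells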
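Viability of IDH1-knockdown HT-1080 fibrosarcoma cells was assessed by CellTiter-Glo after 48 h at 37 °C with titrated compound; concentration-effect curves were classified by fit quality and response size.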
KB-V1 cytotox – KB-V1 MDR subline cytotoxicity; KB-V1 MDR cells viability, CellTiter-Glo, 72 h; actives 3.4% (n = 400,000); Potency, µM (top dose mostly 46.1 µM), hits mostly cytotoxic; also: nearly all actives have a fitted effect of over 60% in size
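Cytotoxicity via CellTiter-Glo luminescence after 72 h compound exposure at 37 degrees C. Cells: drug-selected KB-V1 line, DMEM phenol-red free plus 10% FBS. Compounds tested at multiple concentrations; normalized data fitted to concentration-effect curves.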
TDP1 cell noCPT – qHTS for Inhibitors of human tyrosyl-DNA phosphodiesterase 1 (TDP1): qHTS in cells in absence of CPT; actives 15% (n = 420,000); Potency, µM (titrated, usually from 46.2 µM), without a hit: top-dose activity change, negative = growth inhibition, usual class: inhibitors; DT40 Tdp1-/- hTDP1 cells, no CPT, ATP luminescence, 48 h; also: nearly all actives have a fitted effect of over 55% in size
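Luminescent ATP content (CellTiter-Glo) served as the growth readout. Knockout chicken DT40 cells expressing human TDP1 were exposed to compounds without camptothecin for a minimum 48 hr at 37 °C.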
Active calls of the source: *; i = inactive; ? = inconclusive; / = no result shown; [ ] = another dose, or the depositor's remark. Compounds with a hit are over-represented: about 19% of the library has one in this group of screens. Calls follow the shape of the dose curve; as a rule, active = well fitted curve in the direction sought with a large enough effect; inconclusive = small, poorly fitted or top-dose-only effect, or another doubt; inactive = no such curve, though single readings can be large; an effect the other way counts as inactive or inconclusive. Unless noted, % is scaled to controls: 0 for no effect and ±100 for the full control effect; potency is read from the fitted curve at half-maximal effect.

SMILES	HT1080NT lethal	KB-3-1 cytotox	DT40 TDP1 CPT	HT1080 IDH1KD tx	KB-V1 cytotox	TDP1 cell noCPT
CCOc1ccc(CCNC(=O)c2ccc3c(c2)N(Cc2ccccc2)C(=O)c2ccccc2S3=O)cc1OCC (stereo unspecified)	/	?	16.4µM*	/	i	5.8µM*
Cc1ccc(Cl)cc1N1CCN(S(=O)(=O)c2ccc3c(c2)CC(C)N3C(=O)C2CCC2)CC1 (stereo unspecified)	/	i	-25.9%	/	?	?
C/C(=N\NC(=O)c1nnn(-c2nonc2N)c1CSc1ccccc1)c1ccc2c(c1)OCO2	2.1%	i	5.5%	-1.1%	i	1.2%
CC(C)n1c(SCC(=O)N2c3ccccc3Sc3ccccc32)nc2c1c(=O)n(C)c(=O)n2C	-6.2%	i	20.6µM*	10.1%	i	16.4µM*
O=C(c1cc2cc(Br)ccc2o1)N1CCN(c2ccccc2)CC1	2.7%	/	-1.6%	0.9%	/	?
CCOC(=O)C1CCN(CC(=O)Nc2cc(S(=O)(=O)N3CCOCC3)ccc2C)CC1	9.0%	i	13.0%	6.6%	?	-20.4%
CCCCCCNC(=O)CCc1c(C)nc2nc(-c3cc(OC)cc(OC)c3)nn2c1C	/	i	?	/	i	16.4µM*
CCOC(=O)c1cc(-c2ccccc2)sc1NC(=O)COC	18.2%	i	-18.1%	14.4%	i	-1.3%
CC1CCCN(C(=O)CN(C)S(=O)(=O)c2cccc3nsnc23)C1 (stereo unspecified)	19.4%	i	-4.8%	5.6%	i	14.3%
CCCCCOc1ccc(C(=O)N(Cc2ccccc2)C2CCS(=O)(=O)C2)cc1 (stereo unspecified)	/	/	?	/	/	20.6µM*
Cc1ccc(NC(=O)CCc2nc3cccnc3n2-c2ccccc2)cc1Cl	/	i	16.4µM*	/	i	16.4µM*
Cc1ccc(-n2nnnc2CNC(=O)C(=O)c2c[nH]c3ccccc23)cc1C	15.1%	i	-20.1%	8.0%	i	-21.8%
Cc1ccc(-c2nnc(Nc3cccc(Cl)c3)c3ccccc23)cc1S(=O)(=O)N1CCN(C)CC1	/	/	11.6µM*	/	/	20.6µM*
CCOc1ccccc1CN1CCc2nc(Nc3ccc4c(c3)OCCO4)ncc2C1	/	i	?	/	i	?
Cn1nnnc1SCCNCc1cc(Br)ccc1OCc1ccccc1Cl	/	?	23.1µM*	/	i	16.4µM*
COCCNC(=O)Cn1c(=O)c2cccn2c2ccc(F)cc21	/	/	4.3%	/	/	-3.9%
C[C@@H](c1ccccc1)N1C[C@H](COCc2ccccc2)Oc2cc(N3CC[C@H](O)C3)ccc2S1(=O)=O	?	i	?	?	i	20.6µM*
Cn1c(=O)cc(Nc2ccc(Cl)cc2)[nH]c1=O	-0.2%	i	?	-4.1%	i	20.6µM*
O=C(Nc1ccc2nc(-c3ccccn3)c(-c3ccccn3)nc2c1)N1CCCC1	/	i	?	/	i	?
COc1cccc(-c2cnc3c(NC(C)=O)cc(-c4ccncc4)cn23)c1	?	i	?	?	?	16.4µM*
Cc1ccc(NC(=O)c2cc(S(=O)(=O)NCCc3ccccc3)ccc2F)cc1Cl	16.4µM*	i	?	16.4µM*	i	?
COc1ccc(NC(=O)C2(C)Cc3c(-c4ccc(NC(C)=O)cc4)ccnc3O2)cc1OC (stereo unspecified)	-1.2%	i	?	-10.5%	i	13µM*
COc1ccc(S(=O)(=O)Nc2ccc3c(c2)CCC3)cc1	?	i	?	?	?	?
Nc1nc2ncccn2c1-c1ccc(F)c(F)c1	5.3%	i	-1.5%	15.5%	i	2.0%
CCCCCCCC(=O)CC[C@@H]1[C@@H](C/C=C\CCCC(=O)OC(C)C)[C@@H](O)C[C@H]1O	/	/	7.5µM*	/	/	7.5µM*
SMILES	HT1080NT lethal	KB-3-1 cytotox	DT40 TDP1 CPT	HT1080 IDH1KD tx	KB-V1 cytotox	TDP1 cell noCPT
CCOC(=O)C1(Cc2cccc(OC)c2)CCCN(Cc2nccn2CC)C1 (stereo unspecified)	-6.7%	i	14.6µM*	-18.0%	i	13µM*
COc1ccc(-c2ccc(C(=O)NCC3Cc4cccc(-c5nc(C)cnc5C)c4O3)o2)cc1 (stereo unspecified)	/	/	-1.5%[9.04 µM]	/	/	?
COc1ccc(-c2csc(NC(=O)CSCC(=O)Nc3cc(C)on3)n2)cc1OC	-2.8%	i	?	-8.8%	i	?
O=C(Nc1ccc(F)cc1)C(c1cc2ccccc2o1)N1CCN(c2ccncc2)CC1 (stereo unspecified)	?	i	20.6µM*	?	i	23.1µM*
CC(C)(C)CC(C)(C)N=C1Nc2ccc(Cl)cc2N[C@]12C[C@H]1CCCC(=O)N3CC[C@@H](C2)[C@@H]13	/	?	?	/	20.6µM*	?
O=C(CCc1nc2cccnc2n1-c1ccccc1)Nc1ccc(Cl)c(Cl)c1	/	i	?	/	i	18.4µM*
CCC(C(=O)NCCc1ccc(SC)cc1)n1nc(C)c2sc3ccccc3c2c1=O (stereo unspecified)	/	i	?	/	i	23.1µM*
Cc1cccc(-c2noc(-c3ccc(NCC4CCCO4)c([N+](=O)[O-])c3)n2)c1 (stereo unspecified)	/	i	?	/	i	?
Cc1cccc(-n2ncc3c(N4CCN(CCO)CC4)ncnc32)c1	/	i	?	/	i	?
O=C(CCc1nc2ccccc2c(=O)[nH]1)Nc1ccc(F)c([N+](=O)[O-])c1	0.0%	?	?	-20.8%	i	?
NC(CO)c1csc(NC(=O)Nc2ccccc2Cc2ccccc2)n1 (stereo unspecified)	-2.4%	i	?	-12.0%	i	?
COc1ccc(C(=O)Nc2ccc(C)cn2)cc1S(=O)(=O)N1CCCc2ccccc21	-7.7%	i	?	-23.3%	i	?
Cc1cccc(Nc2nc(N)c([N+](=O)[O-])c(N3CC(C)OC(C)C3)n2)c1 (stereo unspecified)	3.7%	?	?	4.5%	i	?
Nc1nc(-c2cc3ccccc3o2)cs1	6.4%	i	6.1%	-2.4%	i	-16.0%
CCCC1=[N+](CC(=O)c2ccc(Br)cc2)CCn2cccc21	-12.5%	i	-0.4%	-8.3%	?	?
